# Compounds with a hit are over-represented: about 8.7% of the library has one in this group of screens.
# BAZ2B inh = qHTS Assay for Inhibitors of BAZ2B; Bromodomain adjacent to zinc finger domain protein 2B (Homo sapiens), Q9UIF8; AlphaScreen BAZ2B-H3K14Ac peptide displacement; Potency, µM (top dose mostly 114 µM), for the others: top-dose activity change, negative = inhibition, usual class: inhibitors; hit rate 4.4% among 360,000; further: on the % scale 0 is the no-effect control and ±100 the full control effect; nearly all actives have a fitted effect of over 60% in size
#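 AlphaScreen luminescence quantifies BAZ2B engagement of H3K14Ac peptide; the protein and biotinylated peptide are both at 50 nM final, buffer PBS pH 7.4 with 0.01% Tween-20, all steps at room temperature.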
# ALOX12 inh = Primary qHTS assay for inhibitors of human arachidonate 12S-lipoxygenase (ALOX12): Round 2. Polyunsaturated fatty acid lipoxygenase ALOX12 (Homo sapiens), P18054. purified 12hLO, xylenol orange hydroperoxide absorbance. Potency, µM (series often up to 108 µM), for inactives: at the highest dose activity change, negative = inhibition, usual class: inhibitors. hit rate 1.1% among 580,000. AID 1671190, 2021; further: on the % scale 0 is the no-effect control and ±100 the full control effect
#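 Purified human 12hLO at 150 nM in 25 mM Hepes, 0.01% Triton X-100, pH 7.0, preincubated 15 min at room temperature with compound. Reaction started with 40 uM arachidonic acid, 30 min at room temperature. Hydroperoxide measured by Fe-xylenol orange, 573/405 nm absorbance ratio.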
# HP1b chromo inh = HTS for Inhibitors of HP1-beta Chromodomain Interactions with Methylated Histone Tails | AlphaScreen HP1-beta / biotin-H3K9me3 peptide binding | Potency, µM (titrated, usually from 114 µM), for the others: top-dose activity change, negative = inhibition, most hits filed as inhibitors | Chromobox protein homolog 1 (Homo sapiens), P83916 | hit rate 0.56% among 390,000; further: nearly all actives have a fitted effect of over 70% in size
#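 AlphaScreen: HP1-beta (50 nM) preformed 30 min with biotin-H3(1-18)K9me3 peptide (50 nM) in PBS pH 7.4, 0.01% Tween-20. Compound added for 30 min at RT, then streptavidin donor/nickel chelate acceptor beads (10 ug/mL) for 30 min.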
# Sfp PPTase inh = qHTS Assay for Inhibitors of Bacillus subtilis Sfp phosphopantetheinyl transferase (PPTase); 4'-phosphopantetheinyl transferase ffp (Bacillus subtilis), Q9F4F7; Biochemical Sfp PPTase activity, qHTS; Potency, µM, for the others: largest response in the series, negative = inhibition, actives largely listed as inhibitors; hit rate 3.5% among 310,000;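 further: the enzyme is Sfp with the accession as filed and its product quenches rhodamine fluorescence; 0% = enzyme reaction without inhibitor and -100% = no enzyme wells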
#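 With Hepes-Na pH 7.6 buffer containing 10 mM MgCl2, Sfp (15 nM) modified BHQ-2-YbbR (12.5 uM) using rhodamine-CoA (5 uM). Two reads 30 minutes apart at 525/598 nm yielded each well's rate.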
# G9a block = qHTS Assay for Inhibitors of Histone Lysine Methyltransferase G9a; Histone-lysine N-methyltransferase EHMT2 (Homo sapiens), Q96KQ7; AID 504332, 2011; Potency, µM (top dose mostly 102 µM), inactives show top-dose activity, negative = inhibition, usual class: inhibitors; G9a H3K9 monomethylation, AlphaScreen, 2 h; hit rate 8.8% among 350,000; further: on the % scale 0 is the no-effect control and ±100 the full control effect; nearly all actives have a fitted effect of over 75% in size
#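 Enzyme 20 nM + cpd, 15 min RT; add b-H3K9 pep 500 nM / SAM 20 uM; 2 h RT; anti-H3K9me1 Ab 0.5 ug/mL + SA donor / anti-rabbit acceptor beads 20 ug/mL each, 10 min; AlphaScreen read.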
# JMJD2A Tudor = qHTS Assay for Inhibitors of JMJD2A-Tudor Domain | AlphaScreen JMJD2A-Tudor / H3K4me3 peptide binding | Potency, µM (highest dose often 114 µM), for inactives: at the top dose activity change, negative = inhibition, actives largely listed as inhibitors | hit rate 4.4% among 390,000; further: on the % scale 0 is the no-effect control and ±100 the full control effect; nearly all actives have a fitted effect of over 50% in size
# Target sequence (O75164 whole entry, looked up, the tested form may be a part): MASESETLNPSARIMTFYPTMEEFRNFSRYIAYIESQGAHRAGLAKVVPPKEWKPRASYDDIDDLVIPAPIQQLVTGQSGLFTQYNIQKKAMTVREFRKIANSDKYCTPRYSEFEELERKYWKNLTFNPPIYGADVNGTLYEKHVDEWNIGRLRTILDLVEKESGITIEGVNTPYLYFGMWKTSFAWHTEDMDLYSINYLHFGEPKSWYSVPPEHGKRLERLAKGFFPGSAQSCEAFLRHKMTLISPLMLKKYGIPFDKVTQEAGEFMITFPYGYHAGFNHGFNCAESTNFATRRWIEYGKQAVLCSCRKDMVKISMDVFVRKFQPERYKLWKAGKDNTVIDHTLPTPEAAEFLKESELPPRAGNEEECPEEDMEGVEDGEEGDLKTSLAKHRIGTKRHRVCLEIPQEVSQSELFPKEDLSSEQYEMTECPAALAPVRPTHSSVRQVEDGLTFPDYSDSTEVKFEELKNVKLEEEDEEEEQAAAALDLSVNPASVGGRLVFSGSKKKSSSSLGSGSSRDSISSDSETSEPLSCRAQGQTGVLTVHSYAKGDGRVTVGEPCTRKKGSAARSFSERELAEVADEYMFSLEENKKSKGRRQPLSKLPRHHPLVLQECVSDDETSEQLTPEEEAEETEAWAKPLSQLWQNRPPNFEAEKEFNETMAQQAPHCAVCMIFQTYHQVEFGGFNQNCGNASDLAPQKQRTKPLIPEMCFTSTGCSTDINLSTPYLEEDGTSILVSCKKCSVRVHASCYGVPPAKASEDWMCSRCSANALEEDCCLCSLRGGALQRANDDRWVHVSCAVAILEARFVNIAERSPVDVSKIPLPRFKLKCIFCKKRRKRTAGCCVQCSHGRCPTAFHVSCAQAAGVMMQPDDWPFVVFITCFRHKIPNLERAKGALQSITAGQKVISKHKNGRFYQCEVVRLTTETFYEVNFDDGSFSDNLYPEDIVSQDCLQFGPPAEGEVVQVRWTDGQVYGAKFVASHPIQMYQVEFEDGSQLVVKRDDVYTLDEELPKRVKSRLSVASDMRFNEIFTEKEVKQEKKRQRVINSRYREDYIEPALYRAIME
# * hit, by the source's call; ? = inconclusive; / = no result given; ! = a repeat was not active; [ ] = another dose, or the depositor's remark. The call rests on the fitted dose curve; in most records, active means well fitted curve in the direction sought with a large enough effect; inconclusive means small, poorly fitted or top-dose-only effect, or another doubt; inactive means no such curve, though single readings can be large; an effect the other way counts as inactive or inconclusive. Potency means the concentration at half of the fitted maximal effect.
SMILES,BAZ2B inh,ALOX12 inh,HP1b chromo inh,Sfp PPTase inh,G9a block,JMJD2A Tudor
COc1cccc(/C=N/Nc2ncnc3scc(-c4ccccc4)c23)c1OC,-27%,3%,27%,-16%,50µM*,?
O=C1c2cccnc2C(=O)N1CO,?,-1%,5%,9%,-33%,-23%
O=C(O)c1cc(-c2ccc(/C=N/NC(=S)Nc3ccccc3)o2)ccc1Cl,?,28µM*,-7%,40µM*,-12%[59 µM],-30%
COc1ccc(-c2nc(S(=O)(=O)c3ccccc3)c(N3CCC(C)CC3)o2)cc1,-5%,-13%,15%,/,3%[59 µM],-20%
O=C1CCCc2cc3c(cc21)CCCC3,/,1%,14%[57 µM],/,/,14%
N#Cc1nc(COc2ccc(F)cc2)oc1NCCN1CCOCC1,?,-3%,26%,11%,79µM*,-22%
Cn1cccc1Cc1nnc(SCC(=O)NCC2CCCO2)n1-c1ccc(F)cc1 (stereo not drawn),-6%,363%,21%,-2%,35µM*,0%
Cc1cc2cc3c(cc2nc1SCc1ccc(C(=O)O)cc1)OCCO3,?,-15%,19%,-15%,50µM*,-33%
CN1CCN(C(=O)Nc2cccc3ccccc23)CC1,3%,11%,7%,9%,?,-7%
CC(=O)Nc1ccc(Nc2nc(-c3sc(C)nc3C)cs2)cc1,?,16µM*!,-2%,-14%,?,-26%
O=C(O)C1Cc2ccccc2CN1S(=O)(=O)c1ccc(Cl)cc1 (stereo not drawn),?,-5%,7%,26%,?,-9%
CCOC(=O)C1CCCN(c2c(C(=O)c3ccc(OCC)cc3)cnc3ccccc23)C1 (stereo not drawn),-39%,?,6%,/,?,?
Cc1nnc(NC(=O)CCN2C(=O)/C(=C\c3ccccc3)SC2=S)s1,2%,-4%,52%,-1%,79µM*,-4%
COc1cccc(C(=O)NC2CCN(c3cc(-c4ccccc4)[nH]n3)C2)c1 (stereo not drawn),/,59%,/,/,/,/
N#Cc1ccsc1NC(=O)CN(Cc1ccccc1)Cc1ccccc1,0%,16%,67%,-1%,85%[59 µM],12%
COc1ccc(S(=O)(=O)N2CCCCC2)cc1,10%,8%,37%,0%,25%[59 µM],-4%
Cc1ccsc1/C=N/Nc1ncc(Cl)cc1Cl,-7%,-8%,46%,11%,35%[59 µM],-24%
O=C(CNC(c1ccccc1)c1ccccc1)Nc1ccccc1-c1ccccc1,-4%,-5%,37%,23%,27%[59 µM],-15%
CC1CN(C(c2ccco2)c2sc3ncnn3c2O)CC(C)O1 (stereo not drawn),5%,?,49%,40µM*,40µM*,-13%
Cc1ccc(NC2=Nc3ccccc3CS2)cc1,0%,357%,13%,-15%,10µM*,?
CC(C)C(=O)Nc1ccc2oc(-c3ccc(F)cc3)nc2c1,/,10%,/,/,/,/
O=C(NCc1ccccc1)C1(C(F)(F)F)C/C(=C/Cc2ccccc2)CCCO1 (stereo not drawn),/,/,8%,-10%,/,-19%
COc1ccc(OC)c2sc(N(CCN(C)C)C(=O)/C=C/c3cccs3)nc12,-25%,?,8%[57 µM],-17%,/,?
Cc1ccccc1-c1nnc(C2CCN(S(=O)(=O)c3ccc(Cl)cc3)CC2)o1,-6%,1%,39%,/,7.9µM*,1%
